These results are taken from PubChem BioAssay AID1347421 (Sanford-Burnham Center for Chemical Genomics, 2020).

In all, about 1,500 compounds were measured (“activity”: median about 2, lowest 2% from about -18 on). Shown is part of a subset that was picked to be rich in the lowest values. Activity calls are given as the source filed them.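 The calls were made as follows: active = inhibition of at least 40% at 10 µM; inconclusive = no clear call, values can overlap the other calls; inactive = the rest.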

In the assay the target is Sulfhydryl oxidase 1 (Homo sapiens) (UniProt O00391). Briefly: human QSOX1 sulfhydryl oxidase inhibition – biochemical, ROS-Glo luminescence, single concentration, confirmation (AID 1347421).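 Also: 0% = DMSO wells with enzyme and 100% = wells lacking QSOX1 enzyme.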 The following applies: recombinant hQSOX1, RNase A substrate, ROS-Glo H2O2 luminescence; at 10 µM.
Chain of Sulfhydryl oxidase 1 (Homo sapiens) (O00391 whole entry, looked up): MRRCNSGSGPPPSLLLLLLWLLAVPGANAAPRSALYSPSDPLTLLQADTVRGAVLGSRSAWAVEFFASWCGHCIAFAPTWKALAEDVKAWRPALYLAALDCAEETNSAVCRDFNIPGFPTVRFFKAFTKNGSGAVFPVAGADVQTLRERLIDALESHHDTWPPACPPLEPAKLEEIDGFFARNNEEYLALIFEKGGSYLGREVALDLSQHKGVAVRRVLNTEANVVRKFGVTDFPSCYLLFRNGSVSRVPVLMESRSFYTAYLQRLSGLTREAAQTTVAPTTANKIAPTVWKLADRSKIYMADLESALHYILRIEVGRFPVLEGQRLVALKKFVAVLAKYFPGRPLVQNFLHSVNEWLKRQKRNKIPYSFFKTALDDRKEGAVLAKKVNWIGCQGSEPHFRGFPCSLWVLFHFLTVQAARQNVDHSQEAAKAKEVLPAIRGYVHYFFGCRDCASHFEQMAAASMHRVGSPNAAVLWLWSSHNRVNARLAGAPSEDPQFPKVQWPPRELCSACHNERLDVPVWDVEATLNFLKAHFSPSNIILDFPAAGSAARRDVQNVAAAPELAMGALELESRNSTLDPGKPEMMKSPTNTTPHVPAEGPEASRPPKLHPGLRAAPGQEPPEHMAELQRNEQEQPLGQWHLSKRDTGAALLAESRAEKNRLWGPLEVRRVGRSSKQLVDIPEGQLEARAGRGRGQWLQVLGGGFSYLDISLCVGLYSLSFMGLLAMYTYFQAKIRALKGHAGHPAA
`CCn1c(SCC(=O)N2CCCCCC2)nc2ccccc21`: the activity was -11.6% (inactive).
In the case of `O=C(Nc1ccccc1C(=O)NC1CC1)c1ccccc1Cl`, the activity was 11.7%.
As for `COc1ccc(NC(=O)NC2CC(=O)N(CC(C)(C)C)C2)c(OC)c1` (stereo not given), the figure is -1.6% (inactive).
As for `CCN1CCN(CC(O)COc2cccc(CNCCCSC)c2)CC1` (stereo not given), the figure is 9.1%; as for `O=C(O)c1ccc(S(=O)(=O)N2CCSCC2)cc1`, -3% (inactive).
Turning to `O=C(C1CCCO1)N1CCc2[nH]nc(-c3ccc(C(F)(F)F)cc3)c2C1` (stereo not given), the activity was -2.9% (inactive).
On to `COc1cc(CNCc2ccc(F)cc2)ccc1OCC(O)CN1CCOCC1` (stereo not given), for which the activity is 2.4%.
The result for `Cc1ccc(S(=O)(=O)CC(=O)N2CCN(c3ccccc3)CC2)cc1` reads -17% (inactive).
Take `Cn1nc(C(=O)N2CCc3ccccc32)c2ccccc2c1=O`: the activity is -5.3% (inactive).
As for `c1ccc(Cc2nn3c(-c4ccco4)nnc3s2)cc1`, the figure is -5.1% (inactive); as for `O=C(O)c1cn(CCOc2ccccc2)c2ccccc12`, -13.2% (inactive).
For `O=C(CC1C(=O)NCCN1Cc1cccnc1)NCCCn1ccc2ccccc21` (stereo not given), the activity came out at 3.3%.
On to `COc1ccc(F)cc1S(=O)(=O)NC(C)C`, for which the activity is -2% (inactive).
As for `Cc1nc(SCC(=O)N2CCN(c3ccccc3)CC2)nc2c1CCCC2`, the figure is -19.5% (inactive); as for `CCN(CC)C(=O)NCc1ccccn1`, -15.1% (inactive).
The result for `O=C(Nc1ccccc1)N1CCN(c2nsc3ccccc23)CC1` reads -22.1% (inactive).
`O=C(CCC1CCCN(Cc2ccccn2)C1)N1CCN(Cc2ccccc2)CC1` (stereo not given): the activity is -0.9% (inactive).
On to `O=C(NCc1ccc2c(c1)OCO2)C1CCC(=O)N(CCc2cccc(F)c2)C1` (stereo not given), for which the activity was -2% (inactive).
The result for `O=C(Cc1ccccc1F)Nc1ccc2c(c1)CN(Cc1ccoc1)CC2` reads -1.9% (inactive); that for `COc1ccccc1/C=C/CN1CCNC(=O)C1CC(=O)NCCOc1cccnc1` (stereo not given), -2% (inactive).
The result for `Cc1nc(C)c(CN2C[C@H]3OC(=O)N(CCCc4ccc(F)cc4)[C@H]3C2)nc1C` reads 8.2%; that for `Cc1occc1-c1nnc2sc(CCc3ccccc3)nn12`, -18.1% (inactive); that for `CSc1ncc(CN2CCCC(C(=O)c3cccc(OC(C)C)c3)C2)cn1` (stereo not given), 8.6%.
The result for `CCN(CC1CCCO1)C(=O)C1CCN(C2CCN(Cc3ccccc3C)CC2)CC1` (stereo not given) reads 9.1%; that for `CN1CCCCCC1C(=O)NCc1cccnc1N1CCN(c2ccccn2)CC1` (stereo not given), -5.2% (inactive); that for `CN(C)C(=O)Nc1ccc2c(c1)CCC2`, -6.3% (inactive).
For `CC(C)CCCC1CN(C2CCN(Cc3ccccn3)CC2)CCO1` (stereo not given), the activity came out at 5.9%.
Turning to `FC(F)(F)c1cc(-c2ccco2)nc(NCc2cccs2)n1`, the activity was -4.8% (inactive).
In the case of `O=C1N(CC2CCCCC2)CCCC1(O)CN1CCCOCC1` (stereo not given), the activity came to 4.1%.
The result for `Cc1occc1C(=O)Nc1ccc([N+](=O)[O-])cn1` reads 17.1%; that for `O=C1CN(c2nc3nonc3nc2NC2CCCC2)CCN1C1CCCC1`, -1.2% (inactive); that for `COc1cccc(CNCc2ccc(F)cc2)c1`, -17.7% (inactive).
Consider `CN(CCc1ccccn1)c1ncccc1CNC1CSCCSC1`, for which the activity is -4% (inactive).
The result for `O=C(NCc1ccccc1)N1CCN(CCO)CC1` reads 2.5%; that for `COc1ccc(C(N)=O)cc1S(=O)(=O)NC(C)C`, -19.1% (inactive).
As to `CN(Cc1n[nH]c2c1CCCCC2)CC1(c2cccc(F)c2)CCOC1` (stereo not given), the activity was 4%.
As for `Cc1ccc(NC(=O)c2cc(C)c(C)o2)cc1C`, the figure is -0.4% (inactive); as for `COc1cc(C(=O)NC2CCCCC2)ccc1OC1CCN(C(C)=O)CC1`, 3.4%; as for `CC(=O)Oc1ccc(/C=C/c2ccc3ccccc3n2)cc1Cl`, 55.2% (active).
As for `COCCn1c(CN(C)Cc2cccnc2)cnc1S(=O)(=O)CC(C)(C)C`, the figure is 7.7%.
The result for `CC(C)(CO)NC(=O)CC(c1ccccc1)c1ccc(Cl)cc1` (stereo not given) reads 0.5%; that for `C=C(C)CN(CC)C(=O)c1cc(COc2ccc(-n3cncn3)cc2)on1`, 9.4%; that for `COc1ccc(C2CC(=O)c3cn[nH]c3C2)cc1` (stereo not given), -17.7% (inactive).
For `CN(CCc1ccccn1)C(=O)CCC1CCCN(C(=O)Cc2cccnc2)C1` (stereo not given), the activity is 4.4%.
As for `CC(C)OCCNC(=O)c1cc(COc2cccc3cccnc23)on1`, the figure is 2.2%; as for `COC1=C(OC)C=CC(c2nnn(C3CCNCC3)n2)=[C+]1`, -20.6% (inactive); as for `COc1ccc(F)c(CN2CCCC3(CCN(S(=O)(=O)N(C)C)C3)C2=O)c1` (stereo not given), 0.3%.
With `CCSCCn1ncc(N2CCNCC2)cc1=O`, the activity turned out to be 1.4%.
As for `O=C1N(CC2CC2)CCCC12CCN(Cc1cccc(-n3cccn3)c1)C2` (stereo not given), the activity is -0.7% (inactive).
The result for `Cc1ccccc1C(=O)Nc1ccccc1C(=O)N(C)C` reads -20% (inactive); that for `COc1ccc(CNCCc2scnc2C)cc1OCC(O)CN(C)C(C)C` (stereo not given), 7.8%; that for `COc1cccc(C(=O)C2CCCN(Cc3ccc4cccc(F)c4n3)C2)c1` (stereo not given), -23.5% (inactive).
As for `COc1ccc(S(=O)(=O)N2CCCC2)cc1N(C)S(C)(=O)=O`, the figure is -11% (inactive); as for `O=C1CCC(C(=O)N2CCC3(C=Cc4ccccc43)CC2)CN1CCc1ccccn1` (stereo not given), 3.8%; as for `COc1cccc(CN2CCNC(=O)C2CC(=O)NC2CCCCCCC2)c1` (stereo not given), 2.4%.
With `COc1cccc(-c2n[nH]c3c2CN(CCc2ccccc2)CC3)c1`, the activity was 5.1%.
As for `O=C(NC(=O)N1CCCC1)c1ccc(Cl)cc1`, the activity is -2.8% (inactive).
The result for `O=C(Nc1cccc(-n2cccn2)c1)C1CCCN1Cc1cnc[nH]1` (stereo not given) reads -25.6% (inactive).
Consider `O=C1CCCN1CCCNCc1cccc(OCC(O)CN2CCCCCC2)c1` (stereo not given), for which the activity was 5.6%.
For the compound `CN1CCN(C(=O)CCC2CCCN(C(=O)Cc3ccc4c(c3)OCO4)C2)CC1` (stereo not given), the activity came to 0.8%.
As for `O=C(NCCc1ccc(Cl)cc1)c1cccc(-n2cnnc2)c1`, the figure is -1% (inactive); as for `FC(F)(F)c1cc(-c2ccco2)nc(N2CCCCC2)n1`, -20.8% (inactive).
Take `O=C(NCCCn1nnc2ccccc21)C1CCC(=O)N(CCN2CCOCC2)C1` (stereo not given): the activity was -0.4% (inactive).
Turning to `O=c1c2ccccc2nc(NCCO)n1Cc1ccccc1`, the activity was -20.3% (inactive).
As for `CN(C)S(=O)(=O)c1cccc(S(C)(=O)=O)c1`, the activity came to 8.2%.
As for `O=C1COc2ccc(S(=O)(=O)N3CCc4ccccc43)cc2N1`, the figure is 2.6%; as for `O=C(NC(=O)N1CCCCCC1)c1ccc(Cl)cc1`, -10.3% (inactive).
For the compound `Cc1nonc1CC(=O)N1CCC(CCC(=O)N2CCN(c3ccccc3)CC2)CC1`, the activity came out at 11.2%.
On to `CCCn1cc(CN2CCOC(CCc3ccccc3)C2)c(C)n1` (stereo not given), for which the activity is -1.5% (inactive).
The result for `Cc1ccccc1C(=O)Nc1c(Cl)ccc2nsnc12` reads 0.9%.
For the compound `CC(=O)c1cccc(OCc2cc(C(=O)N(CC3CC3)CC3CCCO3)no2)c1` (stereo not given), the activity stood at 0.5%.
The result for `C=CCCC(=O)N1CCC2(CCCN(Cc3ccc(F)c(F)c3)C2=O)C1` (stereo not given) reads -1.3% (inactive).
The result for `COc1cccc(CN2CCCC(NCc3ccc4nonc4c3)C2)c1` (stereo not given) reads -3.2% (inactive).
For `CCOC(=O)C1CCN(C(=O)CCc2ccc(OC)cc2)CC1`, the activity was -2% (inactive).
Consider `Cc1cc(C)c(C(=O)N2CCCC(CCC(=O)N(C)CCc3ccccn3)C2)c(=O)[nH]1` (stereo not given), for which the activity turned out to be 7.3%.
As to `O=C(CC1C(=O)NCCN1Cc1ccccn1)NC1C2CC3CC(C2)CC1C3` (stereo not given), the activity was -4.8% (inactive).
The result for `COCC(=O)Nc1ccc(S(=O)(=O)N2CCCC(C)C2)cc1` (stereo not given) reads 7.5%; that for `Cc1cc(Oc2ccccc2)nc(Oc2ccc(=O)n(-c3ccccc3)n2)n1`, -9.1% (inactive).
For `O=C(Nc1ccc(-c2nc3ccccc3[nH]2)cc1)c1ccccn1`, the activity turned out to be 5.8%.
Consider `OC(COc1ccccc1CNCCc1ccccn1)CN1CCSCC1` (stereo not given), for which the activity was 5.9%.
For the compound `Cc1ccc(C(=O)N2CCC3(CCCN(Cc4ccc(F)c(F)c4)C3=O)C2)cn1` (stereo not given), the activity came to 3.9%.
Regarding `CC(C)(C)NC(=O)CN1C(=O)CCC1=O`, the activity is -0.4% (inactive).
On to `COc1ccc(C(=O)C2CCCN(Cc3ccc4cc(F)ccc4n3)C2)cc1OC` (stereo not given), for which the activity amounted to 1.1%.
For the compound `CC(=O)Nc1ccc(S(=O)(=O)N2CCN(C(=O)N3CCCCCC3)CC2)cc1`, the activity was -1.3% (inactive).
Turning to `c1ccc(CNc2ccc(NCc3ccccc3)nn2)cc1`, the activity is -8.7% (inactive).
`CSCc1ccc(C(=O)N2CCC3(CCCN(CC(C)(C)C)C3)C2)o1` (stereo not given): the activity is -0.7% (inactive).
As for `CC1CCN(Cc2nnnn2CCCC(=O)N(C)CCC(O)c2ccccc2)CC1` (stereo not given), the figure is 7.2%; as for `COc1ccc(C2CC(=O)c3cnc(NC4CC4)nc3C2)cc1` (stereo not given), 3.9%; as for `CCn1c(CN2CCCC2)nc2ccccc21`, -5.8% (inactive).
For the compound `Cc1ccc(S(=O)(=O)c2ncsc2Cl)cc1`, the activity is 0.6%.
Take `CCn1c(C2CCCO2)nc2ccccc21` (stereo not given): the activity was -18.1% (inactive).
Consider `O=C1CCC(C(=O)N2CCC(Oc3cccc(F)c3)CC2)CN1CCc1ccccn1` (stereo not given), for which the activity came to 0.7%.
The result for `Cc1nc2sccn2c1C(=O)N1CCCC(N(C)Cc2ccccc2)C1` (stereo not given) reads -0.3% (inactive); that for `C=CCC1(CC=C)CCCN1C(=O)c1cn(CC2COc3ccccc3O2)nn1` (stereo not given), -0.3% (inactive); that for `C=CCn1nnnc1NCc1ccc(F)cc1`, 7.4%.
In the case of `COC(=O)C1CCCCN1C(=O)c1ccc2oc(C(C)C)nc2c1` (stereo not given), the activity came out at 4.4%.
The result for `Cc1ccc(S(=O)(=O)N2CCN(c3ccccc3)CC2)cc1C(N)=O` reads 1.7%; that for `Cc1oc(-c2cccs2)nc1CN(C)C(C)c1cccs1` (stereo not given), 2.7%; that for `Cc1ccccc1CC(=O)NCC(C)C`, -16% (inactive).
For `NC(=O)C1CCCN(Cc2cn(-c3ccccc3)nc2-c2ccc3c(c2)OCO3)C1` (stereo not given), the activity was -1.5% (inactive).
As to `Cc1cc(S(=O)(=O)n2ccnc2)c(C)c(C)c1C`, the activity is -0.1% (inactive).
Consider `CC(C)Cn1c(CN(C)Cc2ccco2)cnc1S(=O)(=O)CC1CCCO1` (stereo not given), for which the activity stood at 4.1%.
For `CC(C)CCCC1CN(C(=O)c2ccc(N3CCN(C)CC3)cc2)CCO1` (stereo not given), the activity worked out at 6.6%.
As for `O=C(Nc1ccccc1N1CCN(C(=O)c2ccc(Cl)cc2)CC1)c1ccco1`, the figure is 0.8%.
`Cn1ccnc1C1CCCCN1Cc1c(C(=O)N2CCCCCCC2)nc2sccn12` (stereo not given): the activity is 10.8%.
